Data taken from PubChem BioAssay.
Calls of active or inactive are those of the source.

Assay: budding yeast growth changes without added modifier – OD600, strain BY4716, 24 h, basal condition, primary screen (AID 1173)
Conditions: S. cerevisiae BY4716 growth, OD600, 24 h; higher = more signal, called active from +8 up or from −8 down

z-score, inactive:
COC(=O)[C@@]1(Cc2ccc(F)cc2)[C@H]2c3cc(C(=O)N(C)C)n(CCN4CCOCC4)c3C[C@H]2CN1C(=O)c1ccccc1 1.22
C[N+](C)(C)CCCCCCNC(=O)[C@@H]1C[C@@H]2C(=O)N[C@@H](Cc3ccccc3)C(=O)N2[C@@H]1c1ccc(O)cc1 -0.471
CO[C@H]1O[C@H](CO)[C@@H](OC(=O)Nc2ccc(C(F)(F)F)cc2)[C@H](OC(=O)Nc2ccccc2-c2ccccc2)[C@@H]1OC(=O)Nc1ccccc1-c1ccccc1 0.28
C=C(CCCC)/C(=C/C[C@H](OC(C)=O)c1cccc(OCCO)c1)c1cc(C(=O)OC)ccc1OC -0.456
COc1ccc([Si](C)(C)[C@H]2[C@H](CCn3cc([C@H](O)c4ccccc4)nn3)O[C@@]3(C(=O)N(C)c4c(Br)cc(C)cc43)[C@@H]2C)cc1 -0.691
COCCOC(=O)N1C(=O)[C@@]2(c3cc(C#CC4(O)CCCCCC4)ccc31)[C@H](C(=O)N1CCc3cc(OC)c(OC)cc3C1)[C@H]1C(=O)O[C@H](c3ccccc3)[C@H](c3ccccc3)N1[C@@H]2c1ccc(O)cc1 0.257
C=CCOC(=O)[C@H]1[C@@H]2C(=O)O[C@@H](c3ccccc3)[C@@H](c3ccccc3)N2[C@@H](c2ccc(OCCOC(=O)[C@H]3C[C@H]4C(=O)NCC(=O)N4[C@H]3c3ccc(O)cc3)cc2)[C@]12C(=O)Nc1ccc(I)cc12 1.27
COCCOC(=O)N1C(=O)[C@@]2(c3cc(C#CC4=CCCCC4)ccc31)[C@H](c1ccc(OCCO)cc1)N1[C@H](c3ccccc3)[C@H](c3ccccc3)OC(=O)[C@H]1[C@@H]2C(=O)N1CCCCCCC1 -0.747
CCOC(=O)C1=C(C(=O)OCC)N(S(=O)(=O)CC[Si](C)(C)C)[C@H](c2ccccc2)CC1 1.77
C=CCC(OC(C)=O)[C@@H]1[C@@H](N(Cc2cc3ccccc3o2)C(=O)c2ccc(-c3ccccc3)cc2)c2cc(OCCCO)ccc2N1C(=O)c1ccc2ccccc2n1 (some centres not stated) 0.848
O=C1O[C@@H](c2ccccc2)[C@@H](c2ccccc2)N2[C@@H](c3ccc(O)cc3)[C@]3(C(=O)Nc4ccc(C#CC5=CCCCC5)cc43)[C@@H](C(=O)N3CCCCCCC3)[C@H]12 -1.2
COCCOC(=O)N1C(=O)[C@@]2(c3cc(C#CCC(C(=O)OC)C(=O)OC)ccc31)[C@H](C(=O)N1CCc3cc(OC)c(OC)cc3C1)[C@H]1C(=O)O[C@H](c3ccccc3)[C@H](c3ccccc3)N1[C@@H]2c1ccc(O)cc1 0.541
C=C(/C(=C/C[C@H](OC(=O)c1ccncc1)c1ccccc1OCCO)c1cc(C(=O)OC)ccc1OC)C(C)C 0.0223
NCCCC[C@@H]1NC(=O)[C@H]2C[C@@H](C(=O)O)[C@@H](c3cccc(OCCO)c3)N2C1=O -0.0349
CCCCN1CC=CC23O[C@@H]4/C=C\CCC(C)OC(=O)C4[C@H]2C(=O)N(C(C)CO)[C@@H]3C1=O (some centres not stated) -0.0298
CC(=O)c1ccc(C(O)C2C=CC3C(=O)NC(=O)C3N2Nc2ccc(Cl)cc2Cl)cc1 (configuration not stated) -2.33
C[N+](C)(C)CCCC[C@@H]1NC(=O)[C@H]2C[C@@H](C(=O)NCCCCCNC(=O)CS)[C@@H](c3ccc(O)cc3)N2C1=O -0.905
CN(C)CCCCNC(=O)[C@H]1C[C@H]2C(=O)N[C@@H](Cc3ccccc3)C(=O)N2[C@H]1c1cccc(OCCO)c1 -0.456
NC(=O)NCC#Cc1ccc2c(c1)[C@]1(C(=O)N2)[C@H](C(=O)Nc2nc3ccccc3s2)[C@H]2C(=O)O[C@H](c3ccccc3)[C@H](c3ccccc3)N2[C@@H]1c1ccc(OCCO)cc1 1.12
CC(C)CNC(=O)[C@@H]1c2ccccc2C(=O)N(Cc2ccccc2Cl)[C@H]1c1ccc(CO)cc1 -0.161
C=CCNC(=O)[C@H]1[C@@H]2C(=O)O[C@@H](c3ccccc3)[C@@H](c3ccccc3)N2[C@@H](c2ccc(O)cc2)[C@]12C(=O)Nc1ccc(C#CC3=CCCCC3)cc12 -0.147
CN(C)C(=O)[C@]1(Cc2ccccc2CN=[N+]=[N-])N=C(c2ccc(OCCCO)cc2)O[C@@H]1c1ccccc1N=[N+]=[N-] -0.0107
